Source: PubChem BioAssay
Inconclusive results are not listed. The source made the active and inactive calls.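 How the source made its calls, unless noted: active means RAM network inhibition above 8.4% in each of two replicates, 3 SD over the compound average; inconclusive means above 8.4% inhibition in only one replicate; inactive means 8.4% inhibition or less in each replicate.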

Legend:
[1] = reduced viability of SK-BR-3 breast cancer cells – cell-based, 24 h, human, pilot screen (AID 572;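 active means viability at or below 10% of carrier control in both of two separate runs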;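 further: compound exposure lasted between 18 and 24 h rather than exactly 24 h; 100% = carrier-treated control wells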); settings: SK-BR-3 viability, CellTiter-Glo luminescence, at 10 µM, stronger effect = lower value
[2] = HUVEC growth inhibition – cell-based, human, primary screen (AID 575;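 active means viability at or below 30% in both replicate assays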;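 further: 100% = median of untreated cell wells with 0.1% DMSO on each plate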); settings: HUVEC proliferation, CellTiter-Glo luminescence, 72 h; at 10 µM; stronger effect = lower value
[3] = H69AR cell proliferation blockers – human, duplicate replicates, primary screen (AID 580;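 active means viability at or under a set limit in both replicates, limit being median viability minus 3 SD, cut at about 48% in these data, passing the limit was not always enough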;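 further: 100% = mean luminescence of untreated wells and 0% = no signal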); settings: H69AR lung tumor cells viability, ATP luminescence, 72 h; at 10 µM; stronger effect = lower value
[4] = MRP1 drug-resistance reversers in H69AR cells – cell-based, doxorubicin co-treatment, pilot screen (AID 601;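 active means viability loss from added drug above about 55%, and viability with drug at most 40%, in both replicates, limit read from the data, passing the limit was not always enough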); settings: CellTiter-Glo, 72 h, at 10 µM; for differential viability (reversal): stronger effect = higher value
[5] = yeast transport mutant growth inhibition pilot in 384-well plates, post-Golgi transport modulator project (AID 636; in the data active means inhibition above about 31%); settings: absorbance 615 nm, about 18 h, stronger effect = higher value
[6] = growth suppression of yeast trafficking mutant, preliminary HTS, modulators of trafficking downstream of Golgi apparatus project, 1536-format plate, OD 615 nm (AID 637; in the data active means inhibition above about 30%); settings: yeast transport mutant growth, absorbance 615 nm, 18 h; stronger effect = higher value
[7] = S. cerevisiae growth inhibition in permissive medium (OD615), pilot counter-assay for S. cerevisiae lifespan shortening project, permissive growth control (AID 705;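 active means growth inhibition above 25% in both replicates, a cutoff set 3 SD above the mean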); settings: OD615, 24 h, at 10 µM, stronger effect = higher value
[8] = S. cerevisiae growth inhibition in restrictive medium, OD615, pilot screen, restrictive growth control, yeast lifespan reduction project (AID 706;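 active means growth inhibition above a set limit, 3 SD over mean compound inhibition, in both replicates, cut at about 43% in these data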;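 further: modified DeaD lifespan yeast strain shifted to restrictive glucose medium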); settings: OD615, 48 h, at 10 µM, stronger effect = higher value
[9] = doxorubicin toxicity protection in MRP-1 cells – H69AR cells, CellTiter-Glo, duplicate, MRP-1 activator project, pilot screen (AID 807;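 active means viability increase at or above a cutoff of the median across tested compounds plus 3 SD, cut at about 8.5% in these data, passing the limit was not always enough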;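 further: compound pretreatment 18-22 h then 72 h combined with doxorubicin; 0% = doxorubicin alone and 100% = vehicle without doxorubicin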); settings: H69AR viability with doxorubicin, CellTiter-Glo luminescence; at 10 µM; stronger effect = higher value
[10] = viability of HCT116 without oncogenic beta-catenin – human colon tumor cells, pilot screen (AID 823;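 active means cell viability at or below a set limit in both duplicate runs, the limit being the all-compound median minus 4 SD, cut at about 23% in these data, passing the limit was not always enough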;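 further: 0% = wells killed by 20 µM Hyamine and 100% = untreated DMSO cell wells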); settings: HCT116 beta-catenin knockout viability, CellTiter-Glo, 60 h; at 10 µM; stronger effect = lower value
[11] = RAM pathway blockade in budding yeast – dse1pr::URA3 reporter, 5-FOA selection, pilot screen (AID 869;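 active means inhibition over a set limit, the all-compound mean plus 3 SD, in both replicate runs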;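 further: 0% = DMSO wells with no growth and 100% = 10 µM 1-NA-PP1 with full growth; RAM network block rescues cells from 5-FOA so hits raise OD615 growth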); settings: S. cerevisiae dse1pr::URA3 5-FOA growth, OD615, 2 d; at 10 µM; stronger effect = higher value; strain carries analog-sensitive mutant Cbk1 kinase
[12] = RAM signaling pathway blockade in yeast – S. cerevisiae, Pdr1DBD-CYC8 efflux-inhibited sensitized strain, primary screen (AID 1298);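 further: 0% = DMSO untreated cells without growth and 100% = 10 µM 1-NA-PP1 full growth; higher means more yeast growth rescued from 5-FOA killing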; settings: S. cerevisiae cbk1-as DSE1-URA3 strain, 5-FOA growth OD615, 2 d; at 50 µM; stronger effect = higher value
[13] = viability of PTEN-null HCT116 cells – cell-based, HCT116 clonal line, CellTiter-Glo, pilot screen (AID 824;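 active means viability at or below 27.92% in each of two runs, the all-compound median minus 4 SD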;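 further: 0% = 20 µM Hyamine control and 100% = vehicle cell control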); settings: HCT116 PTEN-deleted viability, 60 h, at 10 µM, stronger effect = lower value
[14] = H69AR cells + 2 uM doxorubicin, measured here: viability with 2 uM doxorubicin, stronger effect = lower value
[15] = H69AR cells, compound alone cytotoxicity

SMILES | viability [1] | viability [2] | viability [3] | differential viability (reversal) ([4]; H69AR cells + 2 uM doxorubicin) | viability [4, 14] [%] | viability [4, 15] [%] | inhibition [5] | inhibition [6] | growth inhibition [7] | growth inhibition [8] | viability increase [9] | viability [10] | inhibition [11] | RAM network inhibition [12] | viability [13]
COc1ccc(OCCCC(=O)Nc2nncs2)cc1 | 97% (inactive) | 101% (inactive) | 89.6% (inactive) | 6.49% (inactive) | 83.1 | 89.6 | -5.27% (inactive) | -2.73% (inactive) | -11.5% (inactive) | -0.545% (inactive) | -0.07% (inactive) | 94.5% (inactive) | 2.95% (inactive) | 4.52% (inactive) | –
Cc1ccc(S(=O)(=O)N(CC(=O)N2CCC(C(N)=O)CC2)Cc2ccc(F)cc2)cc1 | 93% (inactive) | 110% (inactive) | 100% (inactive) | 11.3% (inactive) | 88.8 | 100 | -3.87% (inactive) | -3.45% (inactive) | -1.11% (inactive) | 2.36% (inactive) | -2.26% (inactive) | 97.5% (inactive) | -0.07% (inactive) | 1.49% (inactive) | 87.2% (inactive)
NC(=O)c1sc2nc(N3CCCCC3)c3c(c2c1N)CCCC3 | 75% (inactive) | 82.8% (inactive) | 85.7% (inactive) | -0.75% (inactive) | 86.4 | 85.7 | -6.89% (inactive) | 2.17% (inactive) | 8.56% (inactive) | – | -3.63% (inactive) | 104% (inactive) | 0.715% (inactive) | 5.61% (inactive) | 94.6% (inactive)
CCNc1ccc(C(=O)OCC)cc1NC(=O)c1cc(S(=O)(=O)N2CCOCC2)ccc1C | 108% (inactive) | 83.3% (inactive) | 98.5% (inactive) | 8.02% (inactive) | 90.5 | 98.5 | 2.99% (inactive) | 5.41% (inactive) | -9.95% (inactive) | -3.6% (inactive) | -5.71% (inactive) | – | 0.96% (inactive) | 8.14% (inactive) | 87.1% (inactive)
Cc1ccc(C)n1-c1ccc(-n2cnnn2)cc1 | 103% (inactive) | 97.5% (inactive) | – | -24.2% (inactive) | 76.6 | 52.4 | -3.47% (inactive) | -1.09% (inactive) | -9.52% (inactive) | 0.21% (inactive) | -7.7% (inactive) | 9.95% (active) | 1.65% (inactive) | 5.78% (inactive) | 10.3% (active)
COc1ccc(NC(=O)CC2CCCCC2)cc1OC | 96% (inactive) | 94.6% (inactive) | 103% (inactive) | 12.8% (inactive) | 90.2 | 103 | -6% (inactive) | -1.09% (inactive) | -9.11% (inactive) | -10.4% (inactive) | -0.97% (inactive) | 96.3% (inactive) | 2.6% (inactive) | 6.64% (inactive) | 93.4% (inactive)
Cc1cccc(OCC(=O)Nc2ccc(N3CCCC3)cc2)c1C | 112% (inactive) | 88.2% (inactive) | – | -3.12% (inactive) | 59.7 | 56.5 | -9.2% (inactive) | 1.64% (inactive) | 15.7% (inactive) | 14.8% (inactive) | -3.79% (inactive) | 72.4% (inactive) | 2.95% (inactive) | 5.36% (inactive) | 84.8% (inactive)
CCOc1ccc(NS(=O)(=O)c2cc(Cl)ccc2OC)cc1 | 102% (inactive) | 91% (inactive) | 70.8% (inactive) | -22.1% (inactive) | 92.9 | 70.8 | -6.93% (inactive) | -5.09% (inactive) | -10.7% (inactive) | -13.3% (inactive) | -2.64% (inactive) | 75.1% (inactive) | 0.335% (inactive) | 0.17% (inactive) | 76.2% (inactive)
COC(=O)c1cc(-c2ccccc2)sc1NC(=O)c1cc(C)on1 | 121% (inactive) | 96.6% (inactive) | 95.9% (inactive) | 5.14% (inactive) | 90.8 | 95.9 | -4.38% (inactive) | -6.45% (inactive) | -0.31% (inactive) | -11.1% (inactive) | -2.24% (inactive) | 93.7% (inactive) | 1.4% (inactive) | 2.94% (inactive) | 84.2% (inactive)
CCOC(=O)Cn1c(CN(C)Cc2ccccc2)nc2c1c(=O)n(C)c(=O)n2C | 94% (inactive) | 112% (inactive) | 87.1% (inactive) | -9.54% (inactive) | 96.6 | 87.1 | -7.43% (inactive) | 0.18% (inactive) | -28.8% (inactive) | -4.63% (inactive) | -2.98% (inactive) | 82.9% (inactive) | 0.24% (inactive) | -0.42% (inactive) | –
Cc1oc(-c2cccc(Cl)c2)nc1CN1CCC(C(=O)N2CCN(c3ccccc3F)CC2)CC1 | 73% (inactive) | 4.6% (active) | 32.3% (active) | -24.7% (inactive) | 57 | 32.3 | -1.6% (inactive) | -3.28% (inactive) | 0.125% (inactive) | 1.06% (inactive) | -7.78% (inactive) | 17.2% (active) | 1.05% (inactive) | 6.04% (inactive) | 10.2% (active)
